Records with an inconclusive call do not appear. Activity calls are given as the source filed them. How the source made its calls: active means hit-call score of the fitted dose curve at least 0.9, where 1 is the maximum; inconclusive means response in the unintended direction; inactive means score below 0.9.

The test is described as follows: ATG_XTT_Cytotoxicity: Cytotoxicity Assessment in the Attagene TRANS-FACTORIAL HepG2 Assay (AID 2283584).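 On AC50: cells exposed to compound for 24 h before reading.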 How it is done:
ATG_XTT_Cytotoxicity is a cell-based, single-readout assay that uses HepG2, a human liver cell line, with measurements taken at 24 hours after chemical dosing in a 24-well plate.ATG_XTT_Cytotoxicity is one of one assay component(s) measured or calculated from the ATG_XTT_Cytotoxicity assay. It is designed to make measurements of cell number, a form of viability reporter, as detected with […] signals by XTT cytotoxicity assay technology.Data from the assay component ATG_XTT_Cytotoxicity was analyzed into 1 assay endpoint. This assay endpoint, ATG_XTT_Cytotoxicity, was analyzed in the positive analysis fitting direction relative to DMSO as the negative control and baseline of activity. Using a type of viability reporter, loss-of-signal activity can be used to understand changes in the viability. Furthermore, this assay endpoint can be referred to as a primary readout, because the performed assay has only produced 1 assay endpoint. To generalize the intended target to other relatable targets, this assay endpoint is annotated to the cell cycle intended target family, where the subfamily is cytotoxicity.
Human liver HepG2 cells are transiently transfected with multiple reporter transcription units (MRTUs) in 6-well plates using FuGene 6 reagent (Roche; 3 ml FuGene/1 mg DNA). The MRTU constructs are regulated by a cis-regulating element (promoter). […] A major difference between the CIS and TRANS system is that in CIS activities of endogenous TFs are measured, whereas the TRANS assay evaluates changes in activities of exogenous, chimeric NR-Gal4 proteins. […] At the end of 24 hour incubation, total RNA was isolated using TriZol reagent (Invitrogen). The isolated RNA is then reverse-transcribed using oligo(dT) primer and Mo-MLV reverse transcriptase (Invitrogen) with DNAse I (Ambion) treatment for 30 min. The one-tenth of the produced cDNA was amplified by PCR using Taq DNA polymerase (Invitrogen) and two reporter sequence-specific primers. The PCR products were fluorescently labeled by primer extension with 6-arboxyfluorescein (6-FAM) 5'-labeled reporter sequence-specific primer (2 min at 95 C, 20 s at 68 C and 10 min at 72 C) and these products were digested with 5U of HpaI (New England Biolabs) for 2h at 37 C. The fragments were purified using Qiaquick PCR columns (Qiagen), analyzed on an ABI 3130xL genetic analyzer (Applied Biosystems) with peak positions identified by using a set of X-rhodamine (ROX)-labeled MapMarker1000 molecular weight standards (BioVentures). The raw capillary electrophoresis data was processed using Attagraph software (Attagene).
Regarding `CC(=O)OCCC(C)C`, the result was inactive.

In the case of `Cn1c(=O)c2c(ncn2C)n(C)c1=O`, the outcome was inactive.

Take `COC(=O)c1c(Cl)c(Cl)c(C(=O)OC)c(Cl)c1Cl`: the result was inactive.

With `CCCCCCCCCCCCCCCO`, the outcome was inactive.

Regarding `COc1ccc(/C=C/S(=O)(=O)NC(=O)c2ccc(C)cc2Cl)cc1`, the compound was called inactive.

For `CC(C)=CCCC(C)CCO` (stereo not given), the call was inactive.

With `CCOCCOCCOCCO`, the call was inactive.

For `O=P(OC(CCl)CCl)(OC(CCl)CCl)OC(CCl)CCl`, the compound was classed as inactive.

Take `O=C(O)CC(O)C(=O)O` (stereo not given): the result was inactive.

With `COc1ccc(-n2nc(C(F)F)cc2-c2ccc(S(C)=O)cc2)cc1` (stereo not given), the compound was called inactive.

In the case of `CCCN(C1CCN(C(=O)C2CCNCC2)CC1)[C@@H]1CCc2ccc(OC)cc2C1`, the compound was called inactive.

With `CC1(C)C(=O)N(Br)C(=O)N1Br`, the result was inactive.

As to `Cc1[nH]cnc1C[C@H]1CCc2c(C)c3ccccc3n2C1=O`, the call was inactive.

As for `CC(C)CC(C)(O)C#CC(C)(O)CC(C)C` (stereo not given), the call was inactive.

As for `C1N2CN3CN1CN(C2)C3`, the result was inactive.

`C[C@](N)(Cc1ccc(O)c(O)c1)C(=O)O`: the call was inactive.

For `Oc1ccc2c(c1)-c1ccccc1C2`, the compound was called inactive.

On to `CCOCCO`, for which the compound was classed as inactive.

For the compound `Cn1c(=O)cc(Oc2ccc(F)cc2F)c2cnc(NCC(C)(C)O)nc21`, the call was inactive.

`C=CCCCCCCCCC(=O)O`: the outcome was inactive.

With `COC(=O)c1ccccc1O`, the call was inactive.

As for `CC[C@H]1OC(=O)[C@H](C)[C@@H](O[C@H]2C[C@@](C)(OC)[C@@H](O)[C@H](C)O2)[C@H](C)[C@@H](O[C@@H]2O[C@H](C)C[C@H](N(C)C)[C@H]2O)[C@](C)(O)C[C@@H](C)C(=O)[C@H](C)[C@@H](O)[C@]1(C)O`, the result was inactive.

As for `CN(C)c1ccc(N=NS(=O)(=O)O)cc1`, the compound was classed as inactive.

In the case of `CC/C(=C\C(=N/O)C(N)=O)C(C)[N+](=O)[O-]` (stereo not given), the call was inactive.

On to `CCCCCCc1ccc(O)cc1O`, for which the compound was classed as inactive.

The AC50 is the concentration at which the activity in the assay is half-maximal. As to `O=C(CCCCCCCCc1cccnc1)N1CCC(C=C(c2ccccc2)c2ccccc2)CC1`, the AC50 is 33.8 µM (active).

For the compound `C1=CCCC=CCCC=CCC1`, the compound was called inactive.

On to `CC(C)=CCC/C(C)=C\CO`, for which the compound was called inactive.

Take `CC(O)CN(CCN(CC(C)O)CC(C)O)CC(C)O` (stereo not given): the result was inactive.

In the case of `O=C(OC[C@H]1O[C@@H](OC(=O)c2cc(O)c(O)c(OC(=O)c3cc(O)c(O)c(O)c3)c2)[C@H](OC(=O)c2cc(O)c(O)c(OC(=O)c3cc(O)c(O)c(O)c3)c2)[C@@H](OC(=O)c2cc(O)c(O)c(OC(=O)c3cc(O)c(O)c(O)c3)c2)[C@@H]1OC(=O)c1cc(O)c(O)c(OC(=O)c2cc(O)c(O)c(O)c2)c1)c1cc(O)c(O)c(OC(=O)c2cc(O)c(O)c(O)c2)c1`, the result was inactive.

Turning to `Nc1cccc(N)c1`, the result was inactive.

In the case of `CC(C)CCCCCCCOC(=O)CCCCC(=O)OCCCCCCCC(C)C`, the compound was classed as inactive.

Turning to `O=C(O)c1cccc(N(Cc2cccnc2)c2ccc(OC(F)F)c(OC(F)F)c2)c1`, the compound was classed as inactive.

Take `Cc1ccc(C)c(O)c1`: the compound was classed as inactive.

For `Cc1ccc(S(=O)(=O)O)cc1C`, the call was inactive.

On to `O=C1CCC(N2C(=O)c3ccccc3C2=O)C(=O)N1` (stereo not given), for which the compound was classed as inactive.

As to `Clc1nc(Cl)c(Cl)c(Cl)c1Cl`, the result was inactive.

Consider `O=C1OC(=O)C2C3C=CC(C3)C12` (stereo not given), for which the compound was classed as inactive.

On to `C=CC(=C)CCC=C(C)C`, for which the outcome was inactive.

As for `NC(=O)NO`, the compound was called inactive.
